Values joined by “and” are separate entries in the source; they are usually repeats but may differ in a detail not shown here. Equal values may be shown once. The panel holds about 83,000 compounds, 20% with a hit somewhere; the sample as a whole holds those more often.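 Compound tested at a single concentration for 48 hours in 96-well plates; a percent growth value below 10 was scored as active.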 Active and inactive are the calls of the source.
System: OVCAR-3 ovarian
Assay: NCI-60 one-dose screen, 48 h (100 = growth as untreated, 0 = no growth, -100 = all killed)
Details: 10 µM unless noted

SMILES	growth
CC1(c2ccc3ccccc3c2)CCC(=O)O1 (configuration not stated)	105% (inactive)
CC1=C(/C=C/C(C)=C/C=C/C(C)=C/C=N/NC(=S)NC(=S)N/N=C/C=C(C)/C=C/C=C(C)/C=C/C2=C(C)CCCC2(C)C)C(C)(C)CCC1	-74.5% (active) and -99.4% (active)
CCCCOc1cc(C(=O)NCCN(CC)CC)c2ccccc2n1	114% (inactive) and 101% (inactive)
COc1cc2c(c(OC)c1OC)-c1ccc(OC)c(=O)cc1[C@@H](NC(C)=O)CC2	-57.4% (active) and -0.335% (active) and -49% (active)
CN1CCN(c2ccc3nc(-c4c(N)c5c(F)cccc5[nH]c4=O)[nH]c3c2)CC1	53.5% (inactive) and 48.2% (inactive)

System: HS 578T breast
Assay: as above
Details: 10 µM unless noted

SMILES	growth
O=[N+]([O-])c1ccccc1/C=N\Nc1ccccc1	90.3% (inactive) and 118% (inactive)
CCN(CC)CCNc1cc(-c2cccc(OC(F)(F)F)c2)nc2ccc(N3CCCC3)cc12	66.4% (inactive) and -7.2% (active) and 38.9% (inactive)
CC(=O)Nc1cc(S(=O)(=O)O)cc2cc(S(=O)(=O)O)c(N=Nc3ccccc3)c(O)c12	92.9% (inactive) and 103% (inactive)
CC(C)CNC(=O)c1ccccc1C(=O)NC1(C(=O)NCC(C)C)CCCC1	110% (inactive) and 105% (inactive)
COc1cc2nc(N3CCN(C(=O)C4COc5ccccc5O4)CC3)nc(N)c2cc1OC (configuration not stated)	93.7% (inactive) and 118% (inactive)
O=C(Cc1cccc2ccccc12)N/N=C/c1ccc2c(c1)CCC2	85.3% (inactive)
CC1=C(/C=C/C(C)=C/C=C/C(C)=C/C(=O)O)C(C)(C)CCC1	77.1% (inactive) and 97.4% (inactive) and 75.8% (inactive)
O=C(Nc1ccc(Br)cc1)c1cc(Br)ccc1O	-1.71% (active) and -5.35% (active)
Cc1cc(-c2ccc(NS(=O)(=O)c3ccccc3)c(C)c2)ccc1NS(=O)(=O)c1ccccc1	83.4% (inactive) and 92.6% (inactive)
O=C(CCl)c1ccc2c(c1)Nc1ccccc1S2	93% (inactive) and 106% (inactive)
CC1CCCc2sc3nc(NNC(=O)c4cnccn4)n(-c4ccccc4)c(=O)c3c21 (configuration not stated)	49.1% (inactive) and 38.1% (inactive)
Cc1cc(O)c(C(C)C)cc1N	120% (inactive) and 99.7% (inactive)
COc1ccc2cc3[n+](cc2c1OC)CCc1cc2c(cc1-3)OCO2	79.6% (inactive) and 73.5% (inactive)
COc1c(/C(C)=N/N=c2sc(C(C)=O)nn2-c2ccc(Cl)cc2)c(Oc2ccccc2)c(OC)c2occc12	103% (inactive)
OC(COc1cccc2ccccc12)CN1CCN(c2ccc(Cl)cc2)CC1 (configuration not stated)	68% (inactive) and 116% (inactive)
CNc1ccc2nc3ccc(=[N+](C)C)cc-3sc2c1	-15% (active) and 20.2% (inactive)
CC1=NN(c2ccccc2)C(=O)C1C(=O)c1ccccc1 (configuration not stated)	127% (inactive)
OCCN1CCN(CCO)CC1	106% (inactive) and 98.7% (inactive) and 112% (inactive)
CC1=CCC2CC1C2(C)C (configuration not stated)	81.8% (inactive)

SMILES	growth
COc1cc(/C=N/Nc2nc3c([nH]2)c(=O)n(C)c(=O)n3C)ccc1O	118% (inactive) and 103% (inactive)
S=C(S)N1CCCC1	106% (inactive)
CC(=O)Oc1cc(C(=O)O)cc(OC(C)=O)c1OC(C)=O	99.5% (inactive) and 112% (inactive)
CCN(CC)C(=O)c1cccnc1	108% (inactive)
O=C(Nc1cccc(Cl)c1)c1cc2ccccc2cc1O	17.5% (inactive) and 21.8% (inactive)
Cn1c(SSc2ccc(-c3cccnc3)n2C)ccc1-c1cccnc1	104% (inactive)
CN1CCN(CCC=C2c3ccccc3Sc3ccc(S(=O)(=O)N(C)C)cc32)CC1	52.5% (inactive) and 65.4% (inactive)
Oc1c(Cl)cc(Cl)cc1Sc1cc(Cl)cc(Cl)c1O	47.9% (inactive) and 53.5% (inactive) and 78.2% (inactive)
O=C(N/N=C/c1ccccc1)N/N=C/c1ccccc1	118% (inactive) and 91.7% (inactive)
COc1ccc(-c2cn[nH]c2-c2cc(OC)c(OC)c(OC)c2)cc1N	39.5% (inactive) and 40% (inactive)
C1CCCCNCCC1	110% (inactive)
COc1ccccc1C(C)=O	88.2% (inactive)
NS(=O)(=O)c1cc2c(cc1Cl)NC(C(Cl)Cl)NS2(=O)=O (configuration not stated)	124% (inactive) and 128% (inactive)
O=C(Oc1cccc(OC(=O)c2ccccc2)c1)c1ccccc1	78.4% (inactive) and 102% (inactive)
CC1(c2ccc3ccccc3c2)CCC(=O)O1 (configuration not stated)	125% (inactive)
CCCCOc1cc(C(=O)NCCN(CC)CC)c2ccccc2n1	92.3% (inactive) and 128% (inactive)
COc1cc2c(c(OC)c1OC)-c1ccc(OC)c(=O)cc1[C@@H](NC(C)=O)CC2	42.6% (inactive) and -0.967% (active) and 55.1% (inactive)
CN1CCN(c2ccc3nc(-c4c(N)c5c(F)cccc5[nH]c4=O)[nH]c3c2)CC1	2.57% (active)
